The record followed here is PubChem BioAssay AID1852 (Sanford-Burnham Center for Chemical Genomics, 2009).

Screen size: about 2,500 compounds; about 1,100 (44%) were called active. The set was probably picked from earlier hits. The list shows a part of the results. A number with no mark means an inactive call.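 Rule for the calls: active = inhibition above 50% at 4 µM in the single-point screen; inactive = inhibition of 50% or less.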

This test is described as follows: blockers of TNF-a NF-kB luciferase induction – cell-based, HEK293T NF-kB-Luc, luminescence, selectivity assay for NOD1/NOD2 signaling inhibitor project, primary screen (AID 1852). As to conditions: TNF-a induced, 14 h, at 4 µM, hits give high values.
Consider `C=CCN(c1ccccc1OC)S(=O)(=O)c1ccc(Cl)c(C(=O)Nc2ccc(N3CCOCC3)cc2)c1`, for which the inhibition was 25.4%. Take `O=C(NCc1ccccc1)C1CCCN1S(=O)(=O)c1ccc(F)cc1` (stereo unspecified): the inhibition is 21.4%. As to `COc1ccc2[nH]c(C(=O)N/N=C/c3ccc(O)cc3O)cc2c1`, the inhibition is 48.1%.

On to `N#C/C(=C\C=C\c1ccccc1[N+](=O)[O-])C(=O)NC1CCCCC1`, for which the inhibition was 61.6% (active). In the case of `COC(=O)c1cccc2c1-c1ccccc1/C2=N/O`, the inhibition was 67.3% (active). As for `O=C(Nc1sc2c(c1C(=O)NCCCO)CCCC2)c1ccccc1`, the inhibition is 35.2%.

With `NS(=O)(=O)c1ccc(Sc2nc3ccccc3s2)c([N+](=O)[O-])c1`, the inhibition was 35.3%. For `Cc1cccc2cc(/C=N/NC(=O)c3ccccc3O)c(Cl)nc12`, the inhibition is 63.3% (active).

Turning to `NC(=S)n1[nH]c(-c2ccc([N+](=O)[O-])cc2)c(N=Nc2ccc(Cl)cc2)c1=O`, the inhibition was 88.7% (active). To `O=[N+]([O-])c1ccc(O)c(/C=N/Nc2ccccc2[N+](=O)[O-])c1` belongs 69.5% (active). Consider `O=C(Oc1c(Cl)cc(Cl)c2cccnc12)c1ccco1`, for which the inhibition is 106% (active). For the compound `O=[N+]([O-])c1ccc(O)c(/C=N/Nc2ccc(Cl)nn2)c1`, the inhibition is 70.3% (active). To `COc1ccc(CCN2C(=S)N(c3ccc(Cl)cc3)C(=O)C2CC(N)=O)cc1OC` (stereo unspecified) belongs 17.3%; to `O=C(/C=C\c1ccco1)Nc1nc(-c2ccc3ccccc3c2)cs1`, 36.9%. For the compound `COc1ccc(-n2c(Cc3cccn3C)nnc2SCC(=O)Nc2cccc(Cl)c2)cc1`, the inhibition is 14.7%.

With `COc1ccccc1C(=O)Nc1nc2ccccc2s1`, the inhibition is 65.3% (active). Regarding `Cc1ccc(CNc2ncnc(N)c2[N+](=O)[O-])cc1`, the inhibition is 36.2%. In the case of `CCN1C(=O)/C(=C/c2nc3ccccc3c(=O)n2-c2ccccc2)c2ccccc21`, the inhibition is 40.6%.

Consider `S=C(NCCc1ccc(Cl)cc1)Nc1ccc(Cl)cc1Cl`, for which the inhibition was -10.9%.

As to `CC1CCc2sc3ncnc(N4CCOCC4)c3c2C1` (stereo unspecified), the inhibition was 29.3%. With `O=C(Nc1nnc(S(=O)(=O)N2CCCCCC2)s1)c1ccc(Br)cc1`, the inhibition is -43.1%. For the compound `NC(=O)c1nsc(C(=O)N(c2ccccc2)C(C(=O)NCc2ccc(F)cc2)c2ccco2)c1N` (stereo unspecified), the inhibition was -11.7%. The value for `Cc1ccc(CSC(Nc2ccc(F)cc2)=C(C#N)C#N)cc1` was 74.6% (active). `Cc1ccc(C2=NOC(=O)/C2=C\C=C\c2ccccc2)cc1`: the inhibition is 94.8% (active). With `O=C(O)CCCN1C(=O)/C(=C\C(Cl)=C\c2ccccc2)SC1=S`, the inhibition was 77.9% (active). With `Cc1ccccc1/C=C1\Sc2ccc(C(=O)N3CCN(c4ccccn4)CC3)cc2N(C)C1=O`, the inhibition was 22.2%. With `Cc1cc(-c2n[nH]c(=S)n2/N=C/C(Cl)=C/c2ccccc2)n[nH]1`, the inhibition is -31.5%. On to `CCC(=O)Nc1cccc(C(=O)/C=C/c2cc(Br)ccc2OC)c1`, for which the inhibition was 77.3% (active). For `CCn1cc([N+](=O)[O-])c(C(=O)N2N=C(c3ccc(OC)cc3OC)CC2c2ccccc2O)n1` (stereo unspecified), the inhibition was 86.6% (active). In the case of `CCOC(=O)c1c(N2C(=O)Nc3cc(Cl)c(Cl)cc3N2O)sc2c1CCCCC2`, the inhibition was 75.5% (active). Take `O=C(Nc1ccc(-c2cn3ccsc3n2)cc1)c1ccc(F)c(S(=O)(=O)N2CCOCC2)c1`: the inhibition was 30.4%. Regarding `CCN(CC(=O)Nc1ccc([N+](=O)[O-])cc1OC)c1ccccc1`, the inhibition is -39%. Turning to `Fc1ccc(C2CCCN2Cc2nc(Cc3ccccc3F)no2)cc1` (stereo unspecified), the inhibition was -0.4%. Regarding `COc1ccc(-c2csc3ncnc(N4CCN(c5ccccc5[N+](=O)[O-])CC4)c23)cc1`, the inhibition was -57.1%. `O=C(CCl)Nc1cn(-c2ccccc2)nc1-c1ccccc1`: the inhibition is -13.7%. As for `Cc1nc2ccc(NC(=O)CCS(=O)(=O)c3ccccc3)cc2s1`, the inhibition is -1.1%. The value for `O=C(O)c1cccc(N/N=C/c2cccc3ccccc23)c1` was 54.1% (active); that for `CC(C)C(=O)N1CCN(c2nc(-c3ccc(Cl)cc3)cs2)CC1` was -37.6%; that for `COc1ccc(-n2c(C)c(C(C)=O)c3cc(OC(C)=O)ccc32)cc1` was 94.8% (active). Regarding `COc1cc(/C=C/c2ccc3cccc(O)c3n2)cc(OC)c1OC`, the inhibition was 105% (active). On to `CCN(c1ccccc1)S(=O)(=O)c1ccc(NC(=S)NC(=O)c2cccs2)cc1`, for which the inhibition is 43.4%. To `COc1cccc(NC(=O)c2oc3ccc(S(=O)(=O)N4CCOCC4)cc3c2C)c1` belongs -31.8%. For `Cc1ccc(-c2ccc(=O)n(Cc3ccc(F)cc3)n2)cc1`, the inhibition is -22.8%.

For `Cc1ccccc1-c1nc(CSc2nc3c(c(=O)[nH]2)CCC3)c(C)o1`, the inhibition was 59.5% (active).

With `CCc1cc(C(=O)N/N=C/c2ccc(O)cc2O)c2ccccc2n1`, the inhibition is 50.7% (active). For `N#Cc1c2ccc(O)cc2n2ccccc12`, the inhibition is 70% (active).

As for `Cc1ccc(NS(=O)(=O)c2sc3ccc(Cl)cc3c2C)cc1`, the inhibition was 9.4%. The value for `CC1=NOC(=O)/C1=C\c1ccc(-c2cc(Cl)ccc2Cl)o1` was -2.6%. To `O=C(Nc1ccc([N+](=O)[O-])cc1)Nc1ccc(Cl)cc1F` belongs 12.9%. As to `CC(C)(C)C1C/C(=C/c2ccccn2)C(=O)/C(=C/c2ccccn2)C1` (stereo unspecified), the inhibition is 103% (active).

Take `CCCn1c(NC(=O)c2ccc(Cl)c(S(=O)(=O)N3CCCC3)c2)nc2ccccc21`: the inhibition was 24.9%.

With `CCOC(=O)c1sc(NC(=O)CSc2n[nH]c(-c3ccncc3)n2)c(C#N)c1C`, the inhibition is 26.6%. Turning to `CC1(C)CC(=O)C2=C(C1)Oc1nc3ccccc3cc1C2C(C#N)C#N` (stereo unspecified), the inhibition was 29.6%. In the case of `COC(=O)C1CCCCN1C(=O)c1cc(COc2cccc3cnccc23)on1` (stereo unspecified), the inhibition was 53.1% (active). Take `c1ccc(-c2csc3ncnc(NCc4ccccn4)c23)cc1`: the inhibition was 13.4%. In the case of `Cc1nc(C)c(-c2ccc(SCC(=O)Nc3cccc(Cl)c3)nn2)s1`, the inhibition was 35%.

In the case of `Cc1csc(NC(=S)Nc2cccc(Cl)c2)n1`, the inhibition is 100% (active).

Take `O=c1c2c(nc3c(-c4ccc(Cl)cc4)c[nH]n13)CCC2`: the inhibition is 102% (active). The value for `Cc1csc2c(N3CCN(C(=O)Nc4ccc(Cl)c(Cl)c4)CC3)ncnc12` was 52.5% (active); that for `S=C(Nc1ccc(Oc2ccccc2)cc1)N1CCN(c2ccccn2)CC1` was 21%; that for `Cc1ccc(-n2c(C)c([N+](=O)[O-])c3ccc(O)cc32)cc1` was 40.4%. On to `CC(C)(C)C(=O)Cn1ncc(Cl)c(Cl)c1=O`, for which the inhibition was 10.7%. The value for `Cc1cccc(CS(=O)(=O)c2ncc(Cl)c(C(=O)Nc3c(C)cccc3C)n2)c1` was 46.2%; that for `O=C(c1ccc(Cn2c(=S)[nH]c3ccccc3c2=O)cc1)N1CCN(c2ccccn2)CC1` was 17.4%; that for `CCC(C)(C)c1ccc(Oc2ccc(N)cc2)cc1` was 75.5% (active). Turning to `COc1ccc(C(C(=O)NC2CCCCC2)N(C(=O)CCl)c2ccccc2Cl)cc1` (stereo unspecified), the inhibition was 6.2%. Regarding `O=C(CN(Cc1ccc(Cl)cc1)C(=O)CNS(=O)(=O)c1ccc(F)cc1)NCC1CCCO1` (stereo unspecified), the inhibition is 38.4%. With `COc1ccccc1N1CCN(C(=O)c2sc3ncnc(N4CCN(c5ccccn5)CC4)c3c2C)CC1`, the inhibition is -30.1%. The value for `CCOC(=O)c1c(-c2ccccc2)csc1NC(=O)CSc1nc(N)cc(N)n1` was 61.5% (active).

Regarding `CCOC(=O)c1ccc(NC(=O)Cn2ncc(Cl)c(Cl)c2=O)cc1`, the inhibition is 60.3% (active). The value for `O=S(=O)(Nc1nc2ccccc2[nH]1)c1ccc(Cl)cc1` was -4.8%; that for `Cc1c(C)n(Cc2ccccc2)c2ncnc(Cl)c12` was 42.6%; that for `CC(=O)NC(c1ccc(C)cc1)c1cc([N+](=O)[O-])c2cccnc2c1O` (stereo unspecified) was 76.4% (active). To `Cc1ccc(S(=O)(=O)NC(CC(C)C)C(=O)N2CC(C)OC(C)C2)cc1` (stereo unspecified) belongs 9.2%; to `O=C(CCl)N(c1ccccc1)c1c[nH]c2ccccc12`, 103% (active). Regarding `CCCCCOc1ccc(/C=C/c2c([N+](=O)[O-])c(=O)n(C)c(=O)n2C)cc1`, the inhibition is 21.4%. On to `O=C(Nc1nc(-c2ccc3c(c2)OCO3)cs1)c1ccncc1`, for which the inhibition was 34.9%. For the compound `O=C(CCCn1c(=S)[nH]c2cc3c(cc2c1=O)OCO3)N1CCN(c2ccc(Cl)cc2)CC1`, the inhibition is 35.9%. With `COc1ccc(-c2n[nH]c(C)c2-c2ccc(OC)c(OC)c2)c(O)c1`, the inhibition is 28.7%. Take `O=C(Nc1ccc(S(=O)(=O)N2CCCCC2)cc1)c1ccc(CN2CCc3ccccc3C2)cc1`: the inhibition is 59% (active).

As to `N#C/C(=C(/O)COC(=O)COc1cccc(Br)c1)c1nc2ccccc2[nH]1`, the inhibition is 33%. The value for `CC(C)(C)C1CCC2(CC1)C(C#N)=C(SCC(=O)NC1CCCCC1)NC(=O)C2C#N` (stereo unspecified) was -10.7%; that for `c1ccc(N2CCN(c3ncnc4sc5c(c34)CCC5)CC2)cc1` was 57.1% (active). The value for `C=CCC1(CC=C)CCCN1C(=O)c1cc(COc2ccc(C)nc2)on1` was 52.5% (active); that for `O=C(Nc1nnc(-c2cccs2)o1)c1cccc(Oc2ccccc2)c1` was 103% (active). For `CCc1cccc(NC(=O)C2CCCN(S(=O)(=O)c3cccs3)C2)c1` (stereo unspecified), the inhibition was 18.2%. Regarding `Cc1ccc(NC(=O)C2CCN(S(=O)(=O)c3ccc4c(c3)NC(=O)C(C)S4)CC2)cc1Cl` (stereo unspecified), the inhibition is 39.1%. Regarding `Cc1ccc[n+](CC(=O)Nc2ccc(Cl)c([N+](=O)[O-])c2)c1`, the inhibition is -10%. To `CCn1c(SCC(=O)N2CCC(C)CC2)nc2c(c1=O)SCC2` belongs 1.5%.

Regarding `Cc1cc(C(=O)CCl)c(C)n1CCc1ccc(F)cc1`, the inhibition is 55.6% (active). As to `Oc1cccc(/C=N/Nc2ccc(Cl)nn2)c1O`, the inhibition was -18%. For `CCCOc1cccc(-c2cc(C(=O)N/N=C/c3ccccn3)c3ccccc3n2)c1`, the inhibition is 102% (active). Take `Cc1c(Cl)cccc1NC(=S)N=Nc1c(O)n(CN2CCOCC2)c2ccccc12`: the inhibition was 70.8% (active). The value for `O=C(CSc1nnc2c(n1)[nH]c1ccccc12)NC1CCCCC1` was 47%; that for `O=C(Nc1ccc(-c2nc3ncccc3o2)cc1)c1ccc([N+](=O)[O-])o1` was 27.5%.

`CNC(=O)c1nnsc1S(=O)(=O)c1ccc(Cl)cc1`: the inhibition was 91.4% (active).
